NPC1 prom act: activators of NPC1 promoter; Potency, µM (doses to about 9.22 µM), for inactives: top-dose activation, hits mostly activators; Huh7 NPC1 promoter luciferase reporter, 24 h; 320,000 tested, 2.4% active; also: % of control where 0% means no effect; nearly all actives have a fitted effect of over 60% in size
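Huh7 reporter cells (NPC1 promoter driving luciferase) are dosed with compound for 24 h at 37 °C, 5% CO2; luciferase detection reagent is then added and luminescence measured after 10 min at ambient temperature.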
ELG1 genotox: induces genotoxicity in HEK293T cells with luciferase-tagged ELG1 | HEK293T ELG1-luciferase reporter, luminescence, 16 h | Potency, µM (titrated, usually from 46 µM), inactives show top-dose activity change, positive = activation, usual class: activators | 330,000 tested, 1.3% active | AID 504466; also: % of control where 0% means no effect; nearly all actives have a fitted effect of over 60% in size
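After overnight (16 hr) compound treatment at 37 °C, ELG1-luciferase HEK293T cells were lysed with ONE-Glo; luminescence quantified 30 min later at room temperature.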
Rab9 promoter act: Rab9 promoter activation. Huh7 Rab9 promoter-luciferase reporter, luminescence, 24 h. Potency, µM (titrated, usually from 9.22 µM), inactives show at the top dose activation, negative = inhibition, hits mostly activators. 320,000 tested, 2.8% active; also: % of control where 0% means no effect; nearly all actives have a fitted effect of over 60% in size
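Luminescence from Amplite-detected luciferase (10 minutes, ambient) reports Rab9 promoter activation. Before that, stable Rab9-luciferase Huh7 cells (1500/well, reduced-serum OP-MEM I plus 10% FBS) were exposed to compound for 24 hours at 37C.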
FLuc modulator: counter-screen for miR-21 project: firefly luciferase inhibitors or activators. P08659. Potency, µM (highest dose often 57.5 µM), inactives show top-dose activity change, negative = inhibition, actives largely listed as inhibitors. 360,000 tested, 6.9% active. AID 588342. purified FLuc, Km substrates, luminescence inhibition;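 also: plate controls were vehicle for no effect and reference inhibitor for full effect; nearly all actives have a fitted effect of over 55% in size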
Target sequence (P08659 whole entry, looked up): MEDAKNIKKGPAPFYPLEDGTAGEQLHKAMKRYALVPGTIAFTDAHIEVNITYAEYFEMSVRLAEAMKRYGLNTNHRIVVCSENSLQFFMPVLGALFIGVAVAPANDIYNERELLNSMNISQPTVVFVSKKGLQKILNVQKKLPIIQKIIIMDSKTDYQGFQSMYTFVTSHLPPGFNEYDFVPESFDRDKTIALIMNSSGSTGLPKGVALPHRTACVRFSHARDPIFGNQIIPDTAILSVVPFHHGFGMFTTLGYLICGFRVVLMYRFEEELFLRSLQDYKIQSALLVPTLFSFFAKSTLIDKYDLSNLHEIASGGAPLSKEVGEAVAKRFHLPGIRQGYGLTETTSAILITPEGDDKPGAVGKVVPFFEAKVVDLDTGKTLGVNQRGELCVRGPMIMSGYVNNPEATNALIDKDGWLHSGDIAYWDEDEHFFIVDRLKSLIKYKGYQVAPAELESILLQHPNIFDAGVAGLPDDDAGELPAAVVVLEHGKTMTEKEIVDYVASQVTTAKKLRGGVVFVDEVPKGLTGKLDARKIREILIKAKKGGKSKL
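Biochemical qHTS of compounds, final roughly 60 µM downward over six points, against 10 nM purified firefly luciferase using Km concentrations of substrates (10 uM D-luciferin, 10 uM ATP) in Tris acetate pH 7.5 buffer; luminescence output.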
Luc counter: counter-screen: inhibitors of Kinase-Glo firefly luciferase; Kinase-Glo luciferase, ATP luminescence, 8 min; Potency, µM (doses to about 38.3 µM), for inactives: at the top dose activity change, negative = inhibition, most hits filed as inhibitors; 200,000 tested, 0.28% active; AID 1379; also: % is scaled to controls: 0 for no effect and ±100 for the full control effect; nearly all actives have a fitted effect of over 60% in size
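Compound is pinned into ATP-containing buffer (10 uM ATP, imidazole pH 7.2, 7 mM MgCl2). Kinase-Glo luciferase reagent is then added. Light output is recorded following an 8-min room-temperature incubation.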
SMN2 splice up: increases expression of the SMN2 splice variant; 210,000 tested, 2.8% active; AID 1458; HEK293 SMN2-luciferase splicing reporter, luminescence, 30-36 h; Potency, µM (doses to about 46.1 µM), for the others: at the top dose activity change, positive = activation, actives largely listed as activators; also: % of control where 0% means no effect; nearly all actives have a fitted effect of over 55% in size
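qHTS luciferase splicing reporter: luminescence rises when SMN2 exon 7 is included in transfected HEK293 cells. Compound exposure lasted 30-36 h at 37C, with 4.5 mM final sodium butyrate as control, followed by a ONE-Glo read.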
The depositor's hits bear a star; ? = inconclusive; . = no result given. Rows were chosen to be rich in hits. Some 7.5% of all compounds tested hit in one or more screens of this group. Calls follow the shape of the dose curve; as a rule, active = well fitted curve in the direction sought with a large enough effect; inconclusive = small, poorly fitted or top-dose-only effect, or another doubt; inactive = no such curve, though single readings can be large; an effect the other way counts as inactive or inconclusive. Potency is read from the fitted curve at half-maximal effect.

SMILES	NPC1 prom act	ELG1 genotox	Rab9 promoter act	FLuc modulator	Luc counter	SMN2 splice up
O=C(N/N=C/C(Br)=C\c1ccccc1)c1n[nH]c2c1CCC2	?	2.3µM*	20%	2.4µM*	7%	13µM*
NC(=O)C1CCN(C(=O)COc2ccc3ccccc3c2Br)CC1	-1%	-4%	1%	-19%	.	.
CCn1c(=S)[nH]c2cc(S(=O)(=O)N3CCCCC3)ccc21	-3%	9.2µM*	-4%	7%	2%	.
Cc1cc(C)cc(Nc2nc3cc(Cl)c(Cl)cc3nc2-n2nc(C)cc2C)c1	.	.	.	-3%	.	1%
O=C(c1cc(-c2ccccc2O)on1)N1CCCCCC1	?	23µM*	?	11µM*	.	.
CCn1c(SCC(=O)N/N=C/c2ccc(OC)c(OC)c2)nc2ccccc21	1%	6%	-2%	17µM*	0%	4%
COc1ccc(-c2nnc(SC(C)C(=O)Nc3ccc4c(c3)OCCO4)o2)cc1 (configuration not stated)	18%	5.8µM*	?	?	2%	18µM*
Cc1ccc(OCCN2C(=O)C(=O)c3cccc(C)c32)cc1	-3%	0%	-1%	0%	0%	-4%
COc1ccc(/C=C2\SC(=S)N(CCC(=O)NCCCN3CCOCC3)C2=O)cc1	1%	0%	-8%	17µM*	.	.
Cc1ccc(-c2cc(C(=O)Nc3cc([N+](=O)[O-])ccc3C)no2)cc1F	.	.	.	-3%	.	.
COc1cccc(OCc2nc3ccccc3n2Cc2ccccc2)c1	.	.	.	?	.	-19%
O=C1/C(=C\c2ccc(O)c(O)c2)N=C2CCCCCN12	-6%	?	-2%	19µM*	.	.
C/C(=N/Nc1cc(-c2ccccc2)nc(-c2ccccc2)n1)c1ccc(O)cc1	-5%	0%	-3%	11µM*	-1%	.
O=C(CSc1nnc(SCc2ccc(Cl)cc2)s1)N/N=C/c1ccc(C(=O)O)cc1	10%	2%	0%	1.3µM*	.	.
CCOC(=O)c1ccccc1NC(=O)c1ccc2c(=O)n3c(nc2c1)CCCCC3	0%	-6%	-4%	?	-1%	-22%
COc1ccc(C(=O)Nc2ccccn2)cc1	-2%	-2%	-4%	2%	0%	2%
N#Cc1cccc(-c2cncnc2-n2ccnc2)c1	.	.	.	.	0%	-14%
CCc1ccc(OC(=O)Nc2ccccc2)cc1	-2%	9%	?	9.5µM*	.	.
CCOc1ccc(-c2nc(CSc3nnc(N)s3)cs2)cc1	?	5µM*	?	1.9µM*	14%	?
Cc1cccc(C(=O)NCC(=O)OCC(=O)c2cc(C)n(CC3CCCO3)c2C)c1 (configuration not stated)	15%	?	22%	21µM*	-6%	8%
CC(C)Cc1nnc(NC(=O)CCC(=O)NC2CCCCCC2)s1	4%	-1%	0%	4%	.	.
C/C(=N\Nc1cccc2cccnc12)c1ccccc1O	14%	?	?	1.2µM*	-5%	25µM*
CN(C)/C=C/c1onc(-c2ccccc2Cl)c1C#N	?	?	?	24µM*	-2%	24%
Nc1nnc(SCC(=O)Nc2cccnc2Cl)s1	2%	-4%	-6%	-8%	.	.
c1ccc(Oc2cccc3cccnc23)nc1	-6%	2%	-3%	-1%	.	.
Cc1nn(CCCC(=O)NCc2ccc(F)cc2)c(=O)c2c1sc1ccccc12	.	.	.	-21%	.	.
Cc1ccc(C2C(=O)c3ccccc3C2=O)cc1	12%	4%	23%	17µM*	.	.
O=C1ON=C(c2cccc([N+](=O)[O-])c2)/C1=C/c1ccc(O)cc1	-2%	?	-8%	17µM*	0%	-10%
